From PubChem
A selection: hits, their analogues and other compounds. The true share with any hit is near 10%.
HP1b chromo inh: inhibitors of HP1-beta chromodomain binding to methylated histone tails. AlphaScreen HP1-beta / biotin-H3K9me3 peptide binding. Potency, µM (series often up to 114 µM), without a hit: top-dose activity change, negative = inhibition, usual class: inhibitors. hit rate 0.56% among 390,000; also: potency is read from the fitted curve at half-maximal effect; nearly all actives have a fitted effect of over 70% in size
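HP1-beta protein (50 nM final) preincubated 30 min at room temperature with biotinylated H3(1-18)K9me3 peptide (50 nM) in PBS pH 7.4, 0.01% Tween-20, then compound added for 30 min. AlphaScreen streptavidin donor/nickel chelate acceptor beads (10 ug/mL final), 30 min dark, luminescence read.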
JMJD2A Tudor inh: blocks the human JMJD2A Tudor domain; O75164; AlphaScreen JMJD2A-Tudor / H3K4me3 peptide binding; Potency, µM (doses to about 114 µM), inactives show at the top dose activity change, negative = inhibition, usual class: inhibitors; hit rate 4.4% among 390,000; also: potency is read from the fitted curve at half-maximal effect; % is scaled to controls: 0 for no effect and ±100 for the full control effect; nearly all actives have a fitted effect of over 50% in size
BAZ2B inh: BAZ2B (human) inhibition. Q9UIF8. AlphaScreen BAZ2B-H3K14Ac peptide displacement. Potency, µM (titrated, usually from 114 µM), for the others: top-dose activity change, negative = inhibition, most hits filed as inhibitors. hit rate 4.4% among 360,000. AID 504333; also: potency is read from the fitted curve at half-maximal effect; % is scaled to controls: 0 for no effect and ±100 for the full control effect; nearly all actives have a fitted effect of over 60% in size
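AlphaScreen displacement of biotin-H3(5-23)K14Ac peptide (50 nM final) from BAZ2B (50 nM final) in PBS pH 7.4, 0.01% Tween-20; complex preformed 30 min RT, then compounds (top 110 uM) 30 min RT, beads 20 min dark.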
Six1-Eya2 blk: Six1/Eya2 interaction inhibition; Q15475+O00167; AlphaScreen GST-Six1/His-Eya2 binding, biochemical; active compounds read low; activity change, % (concentration not given with the values); hit rate 0.56% among 360,000; AID 651725; in the data active = activity change below about -65%; inconclusive = mostly about -30% to -63%; also: % is scaled to controls: 0 for no effect and ±100 for the full control effect
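GST-Six1 + His-Eya2 (5X stock: 250/500 nM); Tris pH 8.0, 300 mM NaCl, 0.05% BSA, 0.02% Tween 20; GSH donor/Ni acceptor beads; 1 h 37 °C dark; AlphaScreen readout.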
G9a inh: blocks human histone lysine methyltransferase G9a. G9a H3K9 monomethylation, AlphaScreen, 2 h. hit rate 8.8% among 350,000. Potency, µM (highest dose often 102 µM), without a hit: at the top dose activity, negative = inhibition, most hits filed as inhibitors; also: potency is read from the fitted curve at half-maximal effect; % is scaled to controls: 0 for no effect and ±100 for the full control effect; nearly all actives have a fitted effect of over 75% in size
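G9a (20 nM) preincubated 15 min RT with compounds, then 500 nM biotinylated H3K9 peptide and 20 uM SAM added; 2 h RT reaction. Monomethyl-H3K9 product detected by AlphaScreen with anti-H3K9me1 antibody, streptavidin donor and anti-rabbit IgG acceptor beads.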
CtBP-E1A inh: CtBP/E1A binding inhibition; AlphaScreen GST-E1A/His-CtBP binding, 1536-well; active compounds read low; activity change, % (test concentration not listed); hit rate 0.49% among 340,000; AID 651724; in the data active = activity change below about -65%; inconclusive = mostly about -30% to -63%; also: % is scaled to controls: 0 for no effect and ±100 for the full control effect
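Steps: dispense buffer (Tris pH 8.0, NaCl 300 mM, TCEP 1 mM, BSA, Tween 20); add 5X protein mix (GST-E1A, His-CtBP, 125 nM each); pin 23 nL compound; 2 h at 37 °C, dark; add 5X beads (50 ug/mL); 1 h; read.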
* marks the source's active call; other numbers are inactive results; ? = inconclusive; / = no result shown; ! = not confirmed by another sample; [ ] = remark or other dose. Unless noted, calls follow the shape of the dose curve; as a rule, active = well fitted inhibition curve with a large enough effect; inconclusive = small, poorly fitted or top-dose-only effect; inactive = no such curve, though single readings can be large or run the other way.

SMILES	HP1b chromo inh	JMJD2A Tudor inh	BAZ2B inh	Six1-Eya2 blk	G9a inh	CtBP-E1A inh
COc1ccc(CN2CCC(N(CCc3ccccc3)Cc3ccccc3)CC2)c(OC)c1	?	3.2µM*	40µM*	-21	?	7
CCN1CC2=C(OC(N)=C(C#N)C2c2cccs2)/C(=C/c2cccs2)C1 (stereo not given)	-22%	?	32µM*	-17	?	-15
COc1cc(NC(=O)N2CCC(CN3CCCC3)CC2)cc(OC)c1OC	-6%	-17%	-14%	/	-6%[59 µM]	/
O=C(O)CSc1c2c(nc3cc(C(=O)N4CCOCC4)ccc13)CCCC2	15%	40µM*	71µM*	-18	34%[0.501 µM]	-19
Nc1nc(NCc2ccco2)nc(NC2CCCCC2)c1[N+](=O)[O-]	0%	-3%	2%	-10	0%	-22
O=S1(=O)NCC23CCC(CC21)O3 (stereo not given)	14%	-5%	/	/	/	/
CCN1CCCc2cc(CN(CCN3CCOCC3)C(=S)Nc3ccc(C)cc3)ccc21	?	?	13µM*	?	13µM*	?
CCN1CCN(C(=O)c2ccc(Sc3ccccc3Cl)c([N+](=O)[O-])c2)CC1	-1%	?	-33%	-15	32µM*	4
Cc1cc(C)c(NC(=O)CSc2ncc(S(=O)(=O)c3ccc(C(C)(C)C)cc3)c(=O)[nH]2)c(C)c1	34%	-24%	-14%	/	13%[59 µM]	/
O=S(=O)(O)c1ccc2c(N=Nc3ccc(S(=O)(=O)O)c4ccccc34)c(O)c(S(=O)(=O)O)cc2c1	/	/	/	/	28µM*	/
OCCN(C=NC1=NN(c2cccc(C(F)(F)F)c2)CC1)CCO	-9%	?	-8%	-1	/	-2
Cc1ccc(S(=O)(=O)N(C)CCN(C)c2nc(-c3cccs3)nc3ccccc23)cc1	21%	-7%	/	/	/	/
Cc1nc2ccccn2c1-c1csc(Nc2ccc(C(=O)O)cc2)n1	43%	-32%	?	-17	?	-30
Clc1ccc(-c2nnc(-c3ccco3)nc2N2CCCCC2)cc1	-18%	45µM*	50µM*	-12	10µM*	-22
O=C1CCCN1CC(O)CS(=O)(=O)Cc1ccc(Cl)cc1Cl (stereo not given)	28%	-9%	9%	2	1%[2.33 µM]	/
COc1ccc(S(=O)(=O)N2CCN(C(=O)/C=C/c3ccco3)CC2)cc1	1%	-35%	-28%	-17	25µM*	6
O=C(Nc1ccccc1N1CCCC1)C1CCN(C(=O)c2ccc(F)cc2)CC1	3%	-19%	7%	5	50µM*	-6
CN(c1ccccc1)S(=O)(=O)c1ccc(Cl)c(C(=O)OCC(=O)c2c(N)n(C)c(=O)n(C)c2=O)c1	27%	-20%	/	-2	/	-10
CCCCOc1ccc(C(=O)NCCS(=O)(=O)N2CCN(c3ccccc3OC)CC2)cc1	22%[57 µM]	-23%	-16%	/	-5%[59 µM]	/
Cc1ccc(C)c(NC(=S)N2CCN(c3ccccn3)CC2)c1	23%	-18%	-8%	2	/	/
CCc1oc(C(=O)O)cc1COC	7%	?	?	-10	45µM*	-9
Cc1cccc(N2CCN(C(=O)c3cc4c(=O)n(C)c5ccccc5c4n3C)CC2C)c1 (stereo not given)	14%	?	?	?	45µM*	-27
O=C(O)c1ccc(Cl)c(S(=O)(=O)NC(Cc2c[nH]c3ccccc23)C(=O)O)c1 (stereo not given)	6%	-34%	-15%	1	?	/
S=c1[nH]nc(-c2cc(-c3ccccc3)n[nH]2)n1/N=C/C=C/c1ccccc1	20%	?	-27%	-9	8.9µM*	-12
CCCCNC(=O)CCC(=O)NNc1nc2ccccc2c2nc(-c3ccccc3)nn12	27%	-12%	89µM*!	-10	-2%[59 µM]	-2
SMILES	HP1b chromo inh	JMJD2A Tudor inh	BAZ2B inh	Six1-Eya2 blk	G9a inh	CtBP-E1A inh
COc1ccc(S(N)(=O)=O)cc1C(=O)NCC(C)(C)N1CCOCC1	-3%	-13%	-20%	8	8%	0
COc1ccc(Cl)cc1NC(=S)NCCSc1ccc(C)cc1	64%	11%[57.1 µM]	29%	-8	2%	14
NC(=O)c1ccc2c(=O)n3c(-c4cc(Cl)c(N)c(Cl)c4)csc3nc2c1	75%	71µM*	?	-75*	?	-76*
O=C(CN1CCCCC1)N/N=C/c1ccccc1Br	11%	-6%	?	4	/	-7
O=C(CN1CCCCCCC1)N/N=C/c1ccccc1F	-3%	71µM*	56µM*	4	13µM*	1
C=C1CC[C@H](O)C/C1=C/C=C1\CCC[C@]2(C)C([C@H](C)CC[C@@H](O)C(C)(C)O)CC[C@@H]12 (stereo not given in full)	/	/	/	/	27%[59 µM]	/
